Laboratory results: PubChem BioAssay (NCATS)
Results filed as inconclusive are left out. Activity calls are given as the source filed them. Unless noted, the call rests on the fitted dose curve.

Experiments:
[1] = target: Lysosomal acid glucosylceramidase (Homo sapiens) (UniProt P04062); test: Glucocerebrosidase-p2 (AID 348; in the data active means potency below about 10 µM; further: potency means the concentration at half of the fitted maximal effect); conditions: purified GBA, blue fluorogenic substrate, 40 min
Sequence of Lysosomal acid glucosylceramidase (Homo sapiens) (P04062 whole entry, looked up): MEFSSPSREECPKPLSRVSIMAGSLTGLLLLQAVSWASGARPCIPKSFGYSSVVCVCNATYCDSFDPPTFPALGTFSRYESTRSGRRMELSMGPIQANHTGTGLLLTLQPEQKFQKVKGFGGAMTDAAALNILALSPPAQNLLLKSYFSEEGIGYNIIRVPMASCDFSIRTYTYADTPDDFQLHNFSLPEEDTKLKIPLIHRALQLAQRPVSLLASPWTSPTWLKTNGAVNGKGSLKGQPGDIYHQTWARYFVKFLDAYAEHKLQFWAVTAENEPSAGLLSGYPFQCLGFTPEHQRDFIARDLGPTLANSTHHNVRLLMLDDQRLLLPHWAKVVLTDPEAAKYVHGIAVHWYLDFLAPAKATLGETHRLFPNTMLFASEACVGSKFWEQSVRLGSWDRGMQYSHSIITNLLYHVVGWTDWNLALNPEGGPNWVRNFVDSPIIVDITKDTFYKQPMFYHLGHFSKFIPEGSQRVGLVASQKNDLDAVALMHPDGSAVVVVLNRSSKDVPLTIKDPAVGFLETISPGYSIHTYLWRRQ
Method in brief: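 Compounds titrated from 0.6 nM upwards against 0.2 nM enzyme in pH 5.9 citric acid/KH2PO4, taurocholate, tween-20; blue fluorogenic substrate 80 uM, 40 min room temperature, stopped and read Ex 365/Em 440 for AC50.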

[2] = AP1 Signaling Pathway (AID 357; active means well fitted curve in either direction with a large enough effect, not every such curve was filed as active;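 further: ME-180 reporter cells stimulated with EGF at its EC50 level; on the % scale 0 is the no-effect control and ±100 the full control effect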); conditions: ME-180 AP-1-bla reporter, EGF-induced, beta-lactamase ratio, 5 h; at 7.69 µM (top of the series) unless noted
Method in brief: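 In this screen, ME-180 cells in Opti-MEM with 0.5% dialyzed FBS received EC50 EGF and compound titrations for 5 h. AP-1 reporter beta-lactamase was detected via CCF4 ratio, giving AC50 for positive and negative modulators.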

[3] = target: Cytochrome P450 1A2 (Homo sapiens) (UniProt P05177); test: p450-cyp1a2 (AID 410); conditions: recombinant CYP1A2, luciferin-ME demethylation, luminescence; series mostly up to 57 µM; further: potency means the concentration at half of the fitted maximal effect;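 on activity change, negative = inhibition: -100% = full effect of reference inhibitor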
Sequence of Cytochrome P450 1A2 (Homo sapiens) (P05177 whole entry, looked up): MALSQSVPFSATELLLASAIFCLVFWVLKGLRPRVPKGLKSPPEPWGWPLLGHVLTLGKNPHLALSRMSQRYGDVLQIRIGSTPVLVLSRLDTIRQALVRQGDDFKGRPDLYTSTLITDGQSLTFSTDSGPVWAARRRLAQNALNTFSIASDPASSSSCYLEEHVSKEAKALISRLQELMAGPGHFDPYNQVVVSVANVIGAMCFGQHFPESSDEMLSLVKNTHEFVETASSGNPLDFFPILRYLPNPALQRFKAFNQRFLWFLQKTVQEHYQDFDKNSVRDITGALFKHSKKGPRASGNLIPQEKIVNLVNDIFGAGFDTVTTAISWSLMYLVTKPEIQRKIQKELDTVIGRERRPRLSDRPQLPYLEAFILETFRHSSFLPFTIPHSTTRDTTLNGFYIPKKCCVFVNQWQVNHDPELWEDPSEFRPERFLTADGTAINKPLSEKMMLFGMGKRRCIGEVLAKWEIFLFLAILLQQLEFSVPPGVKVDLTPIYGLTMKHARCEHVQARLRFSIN
Method in brief: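 20nM CYP1A2 with 100uM Luciferin-ME (at Km) in 100mM KPO4; compound preincubated 10 min, NADPH regeneration added, 60 min at room temperature. Luciferin quantified by luminescence after detection reagent; normalized to 57 uM furafylline.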

[4] = Stat Signaling Pathway (AID 446; active means well fitted curve in either direction with a large enough effect, not every such curve was filed as active;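 further: ME-180 cervical cancer cells given 40 pM IL-6 alongside compound; SIE-controlled beta-lactamase reporter measured as 460/530 nm FRET emission ratio; on the % scale 0 is the no-effect control and ±100 the full control effect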); conditions: ME-180 SIE beta-lactamase reporter, IL-6 stimulated, 5 h; at 7.69 µM (top of the series) unless noted
Method in brief: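 ME-180 cells carrying a SIE-driven beta-lactamase reporter are stimulated with 40 pM IL-6 for 5 h at 37C in the presence of compound. The 460/530 nm FRET substrate ratio is read after 2.5 h at RT. Data are normalised to 300 pM IL-6 and to 125 nM JAK inhibitor controls.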

[5] = target: Glucocorticoid receptor (Homo sapiens) (UniProt P04150); test: GR-EFC Redistribution (AID 451); conditions: CHO-K1 GR-EFC translocation, beta-gal luminescence, 2 h; further: potency means the concentration at half of the fitted maximal effect
Sequence of Glucocorticoid receptor (Homo sapiens) (P04150 whole entry, looked up, the tested form may be a part): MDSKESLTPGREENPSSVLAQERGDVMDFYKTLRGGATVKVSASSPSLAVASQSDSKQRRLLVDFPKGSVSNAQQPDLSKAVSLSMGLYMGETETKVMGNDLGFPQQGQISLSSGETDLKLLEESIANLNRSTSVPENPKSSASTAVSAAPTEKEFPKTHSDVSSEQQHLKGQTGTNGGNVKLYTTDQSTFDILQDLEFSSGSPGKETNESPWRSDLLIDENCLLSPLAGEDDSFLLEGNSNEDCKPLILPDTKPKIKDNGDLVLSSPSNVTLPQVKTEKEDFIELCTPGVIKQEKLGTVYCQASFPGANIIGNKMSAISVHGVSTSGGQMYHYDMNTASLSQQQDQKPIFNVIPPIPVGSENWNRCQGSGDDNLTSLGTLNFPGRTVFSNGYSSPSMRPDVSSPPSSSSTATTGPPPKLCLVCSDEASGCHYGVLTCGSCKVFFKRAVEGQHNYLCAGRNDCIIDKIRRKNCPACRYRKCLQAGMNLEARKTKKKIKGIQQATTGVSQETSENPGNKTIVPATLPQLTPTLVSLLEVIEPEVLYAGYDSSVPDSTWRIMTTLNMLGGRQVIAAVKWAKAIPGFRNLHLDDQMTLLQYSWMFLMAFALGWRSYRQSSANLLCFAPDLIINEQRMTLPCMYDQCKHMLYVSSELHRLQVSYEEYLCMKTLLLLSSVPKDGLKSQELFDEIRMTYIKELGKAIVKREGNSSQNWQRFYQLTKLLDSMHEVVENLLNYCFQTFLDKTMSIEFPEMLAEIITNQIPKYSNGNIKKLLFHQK
Method in brief: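 CHO-K1 cells expressing nuclear EA and GR-ED fragments of b-gal; compounds titrated up to 46 uM final, 2 h at 37 C. GR nuclear translocation read as complemented b-gal luminescence after 1 h RT detection.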

[6] = target: Mitogen-activated protein kinase 10 (Mus musculus) (UniProt Q61831); test: JNK3 AlphaScreen Assay (AID 530; active means well fitted curve in either direction with a large enough effect, not every such curve was filed as active;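 further: kinase came from lysate of stimulated human HepG2 cells; signal reports phosphorylation of biotinylated GST-cJun 1-79 at Ser73 with 10 µM ATP; on the % scale 0 is the no-effect control and ±100 the full control effect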); conditions: JNK3 lysate, c-Jun phosphorylation; series mostly up to 57.1 µM
Method in brief: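 Pre-activated (IL-1β/TNFα) JNK3 in HepG2 lysates phosphorylates biotin-GST-cJun(1-79), 10 uM ATP; anti-phospho-cJun(Ser73) AlphaScreen read at room temperature, pH 7.6 Tris buffer. Compounds pre-incubated 15 min as titrations.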

[7] = target: 3',5'-cyclic-AMP phosphodiesterase 4B (Homo sapiens) (UniProt Q07343); test: qHTS Assay for Inhibitors of PDE-IV (AID 607; active means well fitted activation curve with a large enough effect in the main read-out, with a control signal flat, not every such curve was filed as active; further: % of control where 0% means no effect); conditions: HEK293 ACTOne CNG channel cells, membrane potential fluorescence; series mostly up to 22.9 µM
Sequence of 3',5'-cyclic-AMP phosphodiesterase 4B (Homo sapiens) (Q07343 whole entry, looked up): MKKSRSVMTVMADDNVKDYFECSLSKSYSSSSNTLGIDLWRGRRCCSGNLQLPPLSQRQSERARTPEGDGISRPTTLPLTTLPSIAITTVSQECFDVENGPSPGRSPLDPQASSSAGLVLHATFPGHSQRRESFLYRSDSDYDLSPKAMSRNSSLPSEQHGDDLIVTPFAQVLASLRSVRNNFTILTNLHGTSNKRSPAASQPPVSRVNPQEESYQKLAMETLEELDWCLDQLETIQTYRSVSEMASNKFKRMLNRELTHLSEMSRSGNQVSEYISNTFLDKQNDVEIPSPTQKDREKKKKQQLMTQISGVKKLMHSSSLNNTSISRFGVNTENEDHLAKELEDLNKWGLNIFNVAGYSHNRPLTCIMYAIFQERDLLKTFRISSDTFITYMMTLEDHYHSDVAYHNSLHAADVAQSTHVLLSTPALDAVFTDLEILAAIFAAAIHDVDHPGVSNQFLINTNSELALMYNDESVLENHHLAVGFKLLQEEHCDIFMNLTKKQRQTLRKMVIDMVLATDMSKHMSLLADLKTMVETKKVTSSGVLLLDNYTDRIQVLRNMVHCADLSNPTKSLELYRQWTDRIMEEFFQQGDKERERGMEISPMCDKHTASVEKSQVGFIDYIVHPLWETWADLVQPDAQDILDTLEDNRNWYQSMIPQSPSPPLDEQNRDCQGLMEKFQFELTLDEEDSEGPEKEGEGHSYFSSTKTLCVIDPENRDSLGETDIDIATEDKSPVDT
Method in brief: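 HEK293 ACTOne cells with CNG channel (1000/well), endogenous PDE4; membrane potential dye, compounds up to 22.9 uM final. Fluorescence Ex 535/Em 590; RO 20-1724 (100 uM final) as reference.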

[8] = target: Cytochrome P450 3A4 (Homo sapiens) (UniProt P08684); test: qHTS Assay for Inhibitors and Substrates of Cytochrome P450 3A4 (AID 884; active means well fitted curve in the direction sought with a large enough effect; an effect the other way counts as inactive or inconclusive; further: nearly all actives have a fitted effect of over 50% in size; further: potency means the concentration at half of the fitted maximal effect); conditions: recombinant CYP3A4, Luciferin-PPXE luminescence; series mostly up to 57.1 µM
Sequence of Cytochrome P450 3A4 (Homo sapiens) (P08684 whole entry, looked up): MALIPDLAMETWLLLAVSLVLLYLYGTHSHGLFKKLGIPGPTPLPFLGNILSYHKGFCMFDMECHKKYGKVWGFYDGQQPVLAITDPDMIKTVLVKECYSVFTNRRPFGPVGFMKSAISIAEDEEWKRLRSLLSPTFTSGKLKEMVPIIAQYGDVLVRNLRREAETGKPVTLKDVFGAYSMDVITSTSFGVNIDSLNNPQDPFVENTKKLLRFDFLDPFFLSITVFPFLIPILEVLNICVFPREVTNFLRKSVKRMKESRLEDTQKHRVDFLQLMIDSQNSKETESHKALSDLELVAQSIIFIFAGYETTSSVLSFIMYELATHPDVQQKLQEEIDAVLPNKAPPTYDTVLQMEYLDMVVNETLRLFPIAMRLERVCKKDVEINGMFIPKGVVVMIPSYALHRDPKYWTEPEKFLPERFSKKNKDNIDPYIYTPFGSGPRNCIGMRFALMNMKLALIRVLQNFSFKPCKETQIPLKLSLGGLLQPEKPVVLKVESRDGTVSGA
Method in brief: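 20 nM human CYP3A4 with 25 uM Luciferin-PPXE (at KM) in 200 mM KPO4, preincubated 10 min with compound; NADPH regeneration started a 60 min RT reaction. Luciferin detected by luminescence, normalized to 57 uM ketoconazole as full inhibition.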

[9] = qHTS Assay for Identification of Small Molecule Agonists for Hypoxia Response Element Signaling Pathway (AID 914; active means well fitted activation curve with a large enough effect in the signal ratio, with a control signal flat, not every such curve was filed as active; the % refers to the signal ratio; further: % of control where 0% means no effect); conditions: ME-180 HRE-bla reporter, beta-lactamase ratio, CoCl2, 17 h; activation: stronger effect = higher value
Method in brief: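 ME-180 cells carrying an HRE-driven beta-lactamase reporter were treated with compounds in a titration series plus an EC50 level of CoCl2 for 17 h at 37 degrees Celsius; CCF4 readout as the 460nm/530nm ratio gave AC50 values.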

[10] = qHTS Assay for Lipid Storage Modulators (AID 1519); conditions: Drosophila S3 cells, BODIPY lipid droplet/cell ratio, laser cytometry, cells loaded with oleic acid; for activity change, negative = inhibition: at 57.5 µM (top of the series)
Method in brief: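 Cells seeded at 5,000 per well were treated with compounds over a concentration series and loaded with oleic acid (400 uM, as added). Lipid droplet fluorescence (488 nm excitation, 500-530 nm channel) was read by laser-scanning cytometry and normalized to 20 uM Triacsin C.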

[11] = Primary qHTS for small molecule stabilizers of the endoplasmic reticulum resident proteome: Secreted ER Calcium Modulated Protein (SERCaMP) assay (AID 1508630; active means well fitted curve in the direction sought with a large enough effect; an effect the other way counts as inactive or inconclusive; further: on the % scale 0 is the no-effect control and ±100 the full control effect); conditions: SH-SY5Y GLuc-SERCaMP (Gaussia luciferase released on ER calcium loss) secretion, thapsigargin, luminescence; series mostly up to 38.4 µM
Method in brief: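 GLuc-SERCaMP-expressing SH-SY5Y cells, pretreated 16 h with compound, are challenged with thapsigargin to empty ER calcium stores; after 4 h, coelenterazine is added directly to the medium and luminescence is imaged.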

[12] = target: Cytochrome P450 3A4 (Homo sapiens) (UniProt P08684); test: qHTS Assay for Activators of Cytochrome P450 3A4 (AID 885; active means well fitted curve in the direction sought with a large enough effect; an effect the other way counts as inactive or inconclusive; further: nearly all actives have a fitted effect of over 65% in size; further: potency means the concentration at half of the fitted maximal effect); conditions: recombinant CYP3A4, Luciferin-PPXE luminescence, 60 min; series mostly up to 57.1 µM
Method in brief: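 Human CYP3A4 (20 nM) with Luciferin-PPXE at 25 uM (its KM) in 200 mM KPO4; 10 min compound preincubation, then NADPH regeneration and 60 min reaction at RT. Luciferin read by luminescence; normalized to 57 uM ketoconazole full inhibition.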

[13] = target: Cytochrome P450 2D6 (Homo sapiens) (UniProt P10635); test: qHTS Assay for Inhibitors and Substrates of Cytochrome P450 2D6 (AID 891; active means well fitted curve in the direction sought with a large enough effect; an effect the other way counts as inactive or inconclusive; further: potency means the concentration at half of the fitted maximal effect; nearly all actives have a fitted effect of over 60% in size); conditions: recombinant CYP2D6, luciferin-ME EGE luminescence; series mostly up to 57.1 µM
Sequence of Cytochrome P450 2D6 (Homo sapiens) (P10635 whole entry, looked up): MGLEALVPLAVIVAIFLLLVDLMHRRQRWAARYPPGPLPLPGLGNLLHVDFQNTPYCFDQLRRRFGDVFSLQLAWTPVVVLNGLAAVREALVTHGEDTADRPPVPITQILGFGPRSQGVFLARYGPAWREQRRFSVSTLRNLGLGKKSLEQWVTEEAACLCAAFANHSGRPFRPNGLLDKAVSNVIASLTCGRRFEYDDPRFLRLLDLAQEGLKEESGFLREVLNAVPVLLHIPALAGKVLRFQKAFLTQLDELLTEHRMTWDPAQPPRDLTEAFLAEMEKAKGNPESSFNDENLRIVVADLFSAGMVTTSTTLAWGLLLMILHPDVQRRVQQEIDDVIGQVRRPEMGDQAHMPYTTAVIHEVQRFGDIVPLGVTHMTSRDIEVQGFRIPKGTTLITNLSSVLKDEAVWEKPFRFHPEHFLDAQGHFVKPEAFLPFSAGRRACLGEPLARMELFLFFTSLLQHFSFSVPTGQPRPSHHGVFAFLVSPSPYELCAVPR
Method in brief: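 Human CYP2D6 (5 nM) with 30 uM Luciferin-ME EGE (at Km) in 100 mM KPO4, compound preincubated 10 min, then NADPH regeneration system for 60 min at room temperature. Luciferin read by luminescence; normalized to 1.43 uM quinidine.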

[14] = target: Cytochrome P450 2C9 (Homo sapiens) (UniProt P11712); test: qHTS Assay for Inhibitors and Substrates of Cytochrome P450 2C9 (AID 883; active means well fitted curve in the direction sought with a large enough effect; an effect the other way counts as inactive or inconclusive; further: potency means the concentration at half of the fitted maximal effect; nearly all actives have a fitted effect of over 60% in size); conditions: recombinant CYP2C9, luciferin-H luminescence, 60 min; series mostly up to 57.1 µM
Sequence of Cytochrome P450 2C9 (Homo sapiens) (P11712 whole entry, looked up): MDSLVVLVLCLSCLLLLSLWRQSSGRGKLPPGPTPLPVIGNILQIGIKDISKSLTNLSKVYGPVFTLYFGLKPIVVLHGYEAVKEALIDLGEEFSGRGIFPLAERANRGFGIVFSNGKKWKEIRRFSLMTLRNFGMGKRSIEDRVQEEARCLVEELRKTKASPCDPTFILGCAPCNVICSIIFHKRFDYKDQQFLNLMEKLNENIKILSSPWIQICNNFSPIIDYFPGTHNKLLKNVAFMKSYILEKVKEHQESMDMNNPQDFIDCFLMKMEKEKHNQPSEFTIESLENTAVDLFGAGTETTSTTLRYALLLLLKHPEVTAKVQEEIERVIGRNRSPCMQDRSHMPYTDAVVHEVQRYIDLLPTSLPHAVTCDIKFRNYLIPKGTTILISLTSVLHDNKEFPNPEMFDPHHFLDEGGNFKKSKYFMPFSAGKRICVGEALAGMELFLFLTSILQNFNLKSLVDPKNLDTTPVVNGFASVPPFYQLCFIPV
Method in brief: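 Human CYP2C9 (10nM) with Luciferin-H at 100uM (its KM) in 25mM KPO4; compound preincubated 10 min at 37C, then NADPH regeneration for 60 min at 37C. Luciferin read by luminescence after detection reagent; normalized to 57uM sulphaphenazole as full inhibition.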

[15] = measured here: cell count channel max response
[16] = measured here: lipid channel max response

c1ccc(C(c2ccccc2)N2CCCC3(CCNCC3)C2)cc1
-12.4%: max response [10, 15]
-10.8%: max response [10, 16]
inactive: Potency [1] > 11.4 µM | activity change, negative = inhibition [2] -3.1% | activity, negative = inhibition [4] 4.89% | Potency [5] > 46 µM | Potency [6] | Potency [7] | activation [9] 19.3% | activity change, negative = inhibition [10] -1.73% | outcome [11]
active: Potency [3] 7.94 µM | Potency [8] 1.26 µM

O=C(c1ccncc1)N1CCC2(CCN(Cc3ccccc3)CC2)CC1
18.6%: max response [10, 16]
inactive: Potency [1] > 11.4 µM | activity change, negative = inhibition [2] 3.68% | Potency [3] | activity, negative = inhibition [4] -6.01% | Potency [5] > 46 µM | Potency [6] | Potency [7] | Potency [12] | activity change, negative = inhibition [10] 3.67% | outcome [11]
13.9%: max response [10, 15]

O=C(c1cnccn1)N1CCC2(CC1)CN(C(c1ccccc1)c1ccccc1)C2
6.7%: max response [10, 15]
10.5%: max response [10, 16]
inactive: Potency [1] > 11.4 µM | activity change, negative = inhibition [2] -2% | activity, negative = inhibition [4] -4.86% | Potency [5] > 46 µM | Potency [6] | Potency [7] | Potency [8] | activity change, negative = inhibition [10] 1.71% | outcome [11]
active: Potency [3] 25.1 µM | Potency [12] 12.6 µM | Potency [13] 6.31 µM

N#Cc1ccc(CN2CC[C@@]3(CCCN(C(=O)c4cc(C(F)(F)F)cc(C(F)(F)F)c4)C3)C2)cc1
-0.217%: max response [10, 15]
inactive: Potency [1] > 11.4 µM | activity change, negative = inhibition [2] 17.7% | activity, negative = inhibition [4] -2.46% | Potency [5] > 46 µM | Potency [6] | Potency [7] | Potency [12] | activation [9] 13.6% | activity change, negative = inhibition [10] 2.06% | outcome [11]
active: Potency [3] 25.1 µM | Potency [8] 5.01 µM
4.67%: max response [10, 16]

O=C(c1cc(C(F)(F)F)cc(C(F)(F)F)c1)N1CCC[C@@]2(CCN(c3ncccn3)C2)C1
8.96%: max response [10, 15]
17.5%: max response [10, 16]
inactive: Potency [1] > 11.4 µM | activity change, negative = inhibition [2] 8.42% | Potency [3] | activity, negative = inhibition [4] -17.1% | Potency [5] > 46 µM | Potency [6] | Potency [7] | Potency [12] | activity change, negative = inhibition [10] 4.69% | outcome [11]

CS(=O)(=O)N1CCC2(CCCN(C(c3ccccc3)c3ccccc3)C2)CC1
13.3%: max response [10, 15]
16.2%: max response [10, 16]
inactive: Potency [1] > 11.4 µM | activity change, negative = inhibition [2] -6.2% | Potency [3] | activity, negative = inhibition [4] 12.1% | Potency [5] > 46 µM | Potency [6] | Potency [7] | Potency [12] | activity change, negative = inhibition [10] 2.84% | outcome [11]
active: Potency [8] 3.98 µM | Potency [13] 5.01 µM

COc1ccc(C(=O)N2CCC3(CC2)CCN(C(c2ccccc2)c2ccccc2)CC3)cc1
13.4%: max response [10, 15]
active: Potency [12] 3.16 µM
21.1%: max response [10, 16]
inactive: Potency [1] > 11.4 µM | activity change, negative = inhibition [2] 4.01% | Potency [3] | activity, negative = inhibition [4] -17.5% | Potency [5] > 46 µM | Potency [6] | Potency [7] | Potency [8] | activity change, negative = inhibition [10] 2.48% | outcome [11]

COc1ccc(C(=O)N2CCC3(CCCN(CC(C)C)C3)CC2)cc1
21.1%: max response [10, 15]
26.9%: max response [10, 16]
inactive: Potency [1] > 11.4 µM | activity change, negative = inhibition [2] -7.24% | Potency [3] | activity, negative = inhibition [4] -5.73% | Potency [5] > 46 µM | Potency [6] | Potency [7] | Potency [12] | activity change, negative = inhibition [10] 2.63% | outcome [11]

O=C(c1ccco1)N1CCC2(CC1)CN(c1ccccn1)C2
active: Potency [12] 10 µM
inactive: Potency [1] > 11.4 µM | activity change, negative = inhibition [2] 2.14% | Potency [3] | activity, negative = inhibition [4] -14.8% | Potency [5] > 46 µM | Potency [6] | Potency [7] | Potency [8] | activity change, negative = inhibition [10] 5.94% | outcome [11]
3%: max response [10, 15]
11.7%: max response [10, 16]

COc1ccccc1CN1CCCC2(CCN(C(=O)c3ccncc3)CC2)C1
9.4%: max response [10, 16]
active: Potency [3] 20 µM | Potency [8] 6.31 µM | Potency [13] 3.16 µM
inactive: Potency [1] > 11.4 µM | activity change, negative = inhibition [2] -0.588% | activity, negative = inhibition [4] 1.91% | Potency [5] > 46 µM | Potency [6] | Potency [7] | Potency [12] | activation [9] 3.13% | activity change, negative = inhibition [10] 1.58% | outcome [11]
5.27%: max response [10, 15]

O=C(c1ccncc1)N1CCC2(CCCN(C(c3ccccc3)c3ccccc3)C2)CC1
active: Potency [3] 0.2 µM | Potency [14] 5.01 µM | Potency [13] 0.0398 µM
17.9%: max response [10, 16]
12.6%: max response [10, 15]
inactive: Potency [1] > 11.4 µM | activity change, negative = inhibition [2] 22.9% | activity, negative = inhibition [4] 11.1% | Potency [5] > 46 µM | Potency [6] | Potency [7] | Potency [12] | activity change, negative = inhibition [10] 2.92% | outcome [11]

COc1ccc(NC(=O)N2CCCC3(CCN(S(=O)(=O)c4ccccc4)CC3)C2)cc1
inactive: Potency [1] > 11.4 µM | activity change, negative = inhibition [2] -4.9% | Potency [3] | activity, negative = inhibition [4] -19% | Potency [5] > 46 µM | Potency [6] | Potency [7] | Potency [12] | activity change, negative = inhibition [10] 2.57% | outcome [11]
10.9%: max response [10, 16]
6.07%: max response [10, 15]
active: Potency [8] 7.94 µM

Cc1noc(C)c1C(=O)N1CCC2(CCCN(c3ccncc3)C2)CC1
23.4%: max response [10, 16]
15.3%: max response [10, 15]
inactive: Potency [1] > 11.4 µM | activity change, negative = inhibition [2] 6.75% | Potency [3] | activity, negative = inhibition [4] 8.27% | Potency [5] > 46 µM | Potency [6] | Potency [7] | Potency [12] | activity change, negative = inhibition [10] 5.44% | outcome [11]
